Reference: PubChem BioAssay AID1159580 (chemical genetic matrix, 2015)
In all, about 5,500 compounds went through this assay and about 2,000 (36%) were called active. About 18% were inconclusive and are not listed. No stated cut-off is given here; in the data, active means normalized growth mostly below about 0.91 (no sharp cut-off); inconclusive means no clear call, values can overlap the other calls; inactive means mostly above about 0.92. The list shows a part of the results.

Experiment: chemical genetic growth profiling, strain panel (AID 1159580);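 further: tested at 20 µM; growth read once vehicle control cultures reached saturation at 30 °C; 1 = growth at the plate median or of vehicle wells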
Conditions: S. cerevisiae deletion strains, growth OD

Measured: normalized growth

CO[C@H]1/C=C/O[C@@]2(C)Oc3c(C)c(O)c4c(O)c(c5c(nc6cc(C)ccn65)c4c3C2=O)NC(=O)/C(C)=C\C=C\[C@H](C)[C@H](O)[C@@H](C)C(O)[C@@H](C)[C@H](OC(C)=O)[C@@H]1C (stereo not given in full)
inactive: locus YAL021C, strain ccr4, stronger effect = lower value 1.04 | locus YAL026C, strain drs2, stronger effect = lower value 1.04 | locus YAL030W, strain snc1, stronger effect = lower value 1.04 | locus YBL061C, strain skt5, stronger effect = lower value 1.04 | locus YBR009C, strain hhf1, stronger effect = lower value 1.01 | locus YBR023C, strain chs3, stronger effect = lower value 1.05 | locus YBR171W, strain sec66, stronger effect = lower value 1.06 | locus YBR231C, strain swc5, stronger effect = lower value 1.05 | locus YBR279W, strain paf1, stronger effect = lower value 1.03 | locus YCL011C, strain gbp2, stronger effect = lower value 1.05 | locus YCL016C, strain dcc1, stronger effect = lower value 1.03 | locus YCL061C, strain MRC1, stronger effect = lower value 1.04 | locus YCL069W, strain vba3, stronger effect = lower value 1.05 | locus YCR088W, strain abp1, stronger effect = lower value 1.04 | locus YDL005C, strain med2, stronger effect = lower value 1.06 | locus YDL040C, strain nat1, stronger effect = lower value 1.03 | locus YDR001C, strain nth1, stronger effect = lower value 1.04 | locus YDR069C, strain doa4, stronger effect = lower value 1.04 | locus YDR137W, strain rgp1, stronger effect = lower value 0.988 | locus YDR159W, strain sac3, stronger effect = lower value 1.05 | locus YDR195W, strain ref2 1.05 | locus YDR297W, strain sur2, stronger effect = lower value 1.04 | locus YDR334W, strain swr1, stronger effect = lower value 1.03 | locus YDR335W, strain msn5, stronger effect = lower value 1.04 | locus YDR392W, strain spt3, stronger effect = lower value 0.961 | locus YEL003W, strain gim4, stronger effect = lower value 1.04 | locus YEL037C, strain rad23, stronger effect = lower value 1.04 | locus YEL061C, strain CIN8 (second series), stronger effect = lower value 1.04 | locus YER015W, strain faa2, stronger effect = lower value 1.04 | locus YER016W, strain bim1, stronger effect = lower value 1.03 | locus YER111C, strain swi4, stronger effect = lower value 1.05 | locus YER155C, strain BEM2 (second series), stronger effect = lower value 1.02 | locus YFR010W, strain ubp6, stronger effect = lower value 1.04 | locus YGL167C, strain pmr1, stronger effect = lower value 1.04 | locus YGL173C, strain kem1, stronger effect = lower value 1.04 | locus YGL227W, strain vid30, stronger effect = lower value 1.05 | locus YGL240W, strain doc1, stronger effect = lower value 1.03 | locus YGL253W, strain hxk2, stronger effect = lower value 1.06 | locus YHR013C, strain ard1, stronger effect = lower value 1.08 | locus YHR027C, strain rpn1, stronger effect = lower value 1.04 | locus YHR030C, strain SLT2, stronger effect = lower value 1.03 | locus YHR079C, strain IRE1, stronger effect = lower value 1.03 | locus YHR142W, strain chs7, stronger effect = lower value 1.07 | locus YJL092W, strain hpr5, stronger effect = lower value 1.04 | locus YJL095W, strain BCK1 (second series), stronger effect = lower value 1.03 | locus YJL095W, strain BCK1, stronger effect = lower value 0.988 | locus YJL115W, strain asf1, stronger effect = lower value 1.04 | locus YJL129C, strain trk1, stronger effect = lower value 1.06 | locus YJL154C, strain vps35, stronger effect = lower value 1.04 | locus YJL164C, strain tpk1, stronger effect = lower value 1.04 | locus YJL166W, strain qcr8, stronger effect = lower value 1.05 | locus YJL187C, strain SWE1, stronger effect = lower value 1.06 | locus YJR066W, strain TOR1, stronger effect = lower value 0.982 | locus YKL160W, strain elf1, stronger effect = lower value 1.05 | locus YKR026C, strain gcn3, stronger effect = lower value 1.05 | locus YKR091W, strain srl3, stronger effect = lower value 1.04 | locus YLL001W, strain dnm1, stronger effect = lower value 1.08 | locus YLL026W, stronger effect = lower value 1.04 | locus YLL041C, strain sdh2, stronger effect = lower value 1.04 | locus YLR027C, strain aat2, stronger effect = lower value 1.03 | locus YLR113W, strain HOG1, stronger effect = lower value 1.01 | locus YLR221C, strain rsa3, stronger effect = lower value 1.06 | locus YLR258W, strain gsy2, stronger effect = lower value 1.04 | locus YLR262C, strain YPT6 (second series), stronger effect = lower value 1.09 | locus YLR320W, strain mms22, stronger effect = lower value 1.04 | locus YLR342W, strain FKS1, stronger effect = lower value 1.04 | locus YLR357W, strain rsc2, stronger effect = lower value 1.07 | locus YLR370C, strain arc18, stronger effect = lower value 1.04 | locus YLR384C, strain iki3, stronger effect = lower value 1.04 | locus YML120C, strain ndi1, stronger effect = lower value 1.02 | locus YMR058W, strain fet3, stronger effect = lower value 1.03 | locus YMR125W, strain sto1, stronger effect = lower value 1.05 | locus YMR129W, stronger effect = lower value 1.03 | locus YMR205C, strain PFK2, stronger effect = lower value 1.05 | locus YMR231W, strain pep5, stronger effect = lower value 1.04 | locus YNL071W, strain lat1, stronger effect = lower value 1.05 | locus YNL183C, strain NPR1, stronger effect = lower value 0.988 | locus YNL209W, strain ssb2, stronger effect = lower value 1.03 | locus YNL248C, strain rpa49, stronger effect = lower value 1.06 | locus YNL322C, strain KRE1 (second series), stronger effect = lower value 1.05 | locus YNR049C, strain mso1, stronger effect = lower value 1.03 | locus YOR001W, strain rrp6, stronger effect = lower value 1.01 | locus YOR070C, strain gyp1, stronger effect = lower value 1.04 | locus YOR080W, strain dia2, stronger effect = lower value 1.04 | locus YOR083W, strain WHI5, stronger effect = lower value 1.04 | locus YOR106W, strain vam3, stronger effect = lower value 1.1 | locus YOR231W, strain MKK1, stronger effect = lower value 0.989 | locus YOR265W, strain rbl2, stronger effect = lower value 1.03 | locus YOR270C, strain vph1, stronger effect = lower value 1.1 | locus YOR290C, strain snf2, stronger effect = lower value 1.04 | locus YPL051W, strain arl3, stronger effect = lower value 1.02 | locus YPL078C, strain atp4, stronger effect = lower value 1.05 | locus YPL106C, strain sse1, stronger effect = lower value 1.03 | locus YPL240C, strain hsp82, stronger effect = lower value 1.04 | locus YPL256C, strain CLN2, stronger effect = lower value 1.06
